PubChem BioAssay (EPA / NIEHS)
“And” between values parts separate entries of the source, which are not always exact repeats. Equal entries are not always repeated. Some structures have more than one record in an assay (separate samples or runs), and their calls can disagree. The source made the active and inactive calls. The calls were made as follows: active = hit-call score of the fitted dose curve at least 0.9, where 1 is the maximum; inactive = score below 0.9.

How the values were obtained:
[1] = read-out: Urokinase-type plasminogen activator receptor (uPAR), PLAUR (gene 5329); experiment: BSK_4H_uPAR: BioMAP Diversity Plus: 4H Assay for Urokinase-type plasminogen activator receptor (uPAR) Biomarker Activity (AID 2283030); settings: primary human endothelial cells (HUVEC); actives raise or lower the signal
How it was run: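 Primary human umbilical vein endothelial cells were exposed to chemical for 24 h before cell-surface uPAR was quantified by ELISA. Activity was fitted bidirectionally against the DMSO negative control baseline.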

[2] = read-out: Vascular endothelial growth factor receptor 2 (Homo sapiens) (UniProt P35968); experiment: BSK_4H_VEGFRII: BioMAP Diversity Plus: 4H Assay for Vascular endothelial growth factor receptor 2 (VEGFR2) Biomarker Activity (AID 2283031); settings: primary human endothelial cells (HUVEC); actives raise or lower the signal
How it was run: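 Primary human umbilical vein endothelial cells in the BioMAP 4H system were dosed with test chemical, and 24 h later VEGFRII was measured by ELISA. Activity was fitted bidirectionally against DMSO as negative control and baseline.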

[3] = read-out: Human Leukocyte Antigen - DR isotype (HLADR), HLA-DRA (gene 3122); experiment: BSK_BE3C_HLADR: BioMAP Diversity Plus: BE3C Assay for Human Leukocyte Antigen - DR isotype (HLADR) Biomarker Activity (AID 2283032); settings: primary human bronchial epithelial cells; actives raise or lower the signal
How it was run: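 Cell-surface HLA-DR ELISA readout at 24 h after dosing in the BE3C primary human lung bronchial epithelial system; gain or loss of signal against DMSO, with parallel sulforhodamine B staining of total protein for overt cytotoxicity.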

[4] = read-out: Vascular cell adhesion molecule 1 (VCAM1), VCAM1 (gene 7412); experiment: BSK_4H_VCAM1: BioMAP Diversity Plus: 4H Assay for Vascular cell adhesion molecule 1 (VCAM1) Biomarker Activity (AID 2283033); settings: primary human endothelial cells (HUVEC); actives raise or lower the signal
How it was run: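 VCAM-1 ELISA read 24 h after chemical dosing of HUVEC in the BioMAP 4H system, with gain or loss of signal fitted relative to DMSO. Parallel SRB staining (560 nm) checked overt cytotoxicity.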

[5] = read-out: Interferon-gamma inducible Protein 10 (IP10), CXCL10 (gene 3627); experiment: BSK_BE3C_IP10: BioMAP Diversity Plus: BE3C Assay for Interferon-gamma inducible Protein 10 (IP10) Biomarker Activity (AID 2283034); settings: primary human bronchial epithelial cells; actives raise or lower the signal
How it was run: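 IP-10 quantified by ELISA in human primary bronchial epithelial cell cultures at 24 hours post-dosing. Gain or loss of signal fitted relative to DMSO; parallel SRB staining assessed overt cytotoxicity.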

[6] = read-out: Monokine induced gamma interferon (MIG), CXCL9 (gene 4283); experiment: BSK_BE3C_MIG: BioMAP Diversity Plus: BE3C Assay for Monokine induced gamma interferon (MIG) Biomarker Activity (AID 2283035); settings: primary human bronchial epithelial cells; actives raise or lower the signal
How it was run: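 Dose cells (human primary bronchial epithelial), incubate 24 h, quantify MIG by ELISA, then fit concentration–response in both directions relative to DMSO control.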

[7] = read-out: Plasminogen activator inhibitor-1 (PAI1), SERPINE1 (gene 5054); experiment: BSK_BE3C_PAI1: BioMAP Diversity Plus: BE3C Assay for Plasminogen activator inhibitor-1 (PAI1) Biomarker Activity (AID 2283037); settings: primary human bronchial epithelial cells; actives raise or lower the signal
How it was run: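 PAI-1 was measured by ELISA in human primary bronchial epithelial cultures 24 h after chemical dosing, with cytotoxicity checked by SRB total-protein staining in parallel cultures. Activity was fitted in both directions relative to DMSO.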

[8] = read-out: urokinase plasminogen activator (uPA), PLAU (gene 5328); experiment: BSK_BE3C_uPA: BioMAP Diversity Plus: BE3C Assay for urokinase plasminogen activator (uPA) Biomarker Activity (AID 2283038); settings: primary human bronchial epithelial cells; actives raise or lower the signal
How it was run: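 Human primary bronchial epithelial cells were exposed to chemical for 24 h, then uPA levels were measured by ELISA. Responses were fitted bidirectionally against DMSO as negative control and baseline. Parallel SRB staining of total protein gauged overt cytotoxicity.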

[9] = read-out: Urokinase-type plasminogen activator receptor (uPAR), PLAUR (gene 5329); experiment: BSK_BE3C_uPAR: BioMAP Diversity Plus: BE3C Assay for Urokinase-type plasminogen activator receptor (uPAR) Biomarker Activity (AID 2283039); settings: primary human bronchial epithelial cells; actives raise or lower the signal
How it was run: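 uPAR levels were measured by ELISA after 24 h compound treatment of primary human bronchial epithelial cells, fitted in both directions relative to DMSO. Parallel SRB staining served as the cytotoxicity read-out.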

[10] = read-out: Interleukin-6 (IL6), IL6 (gene 3569); experiment: BSK_CASM3C_IL6: BioMAP Diversity Plus: CASM3C Assay for Interleukin-6 (IL6) Biomarker Activity for (AID 2283040); settings: primary human coronary artery smooth muscle cells; actives raise or lower the signal
[11] = read-out: Tissue plasminogen activator (tPA), PLAT (gene 5327); experiment: BSK_BE3C_tPA: BioMAP Diversity Plus: BE3C Assay for Tissue plasminogen activator (tPA) Biomarker Activity (AID 2283041); settings: primary human bronchial epithelial cells; actives raise or lower the signal
How it was run: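 tPA measured by ELISA 24 h after dosing human primary bronchial epithelial cells (BE3C system). Changes in either direction were fitted against DMSO. Parallel cultures were stained with SRB to flag overt cytotoxicity.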

[12] = read-out: Interleukin-8 (IL8), CXCL8 (gene 3576); experiment: BSK_CASM3C_IL8: BioMAP Diversity Plus: CASM3C Assay for Interleukin-8 (IL8) Biomarker Activity (AID 2283042); settings: primary human coronary artery smooth muscle cells; actives raise or lower the signal;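 also: IL-8 protein level quantified by ELISA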
[13] = read-out: Human Leukocyte Antigen - DR isotype (HLADR), HLA-DRA (gene 3122); experiment: BSK_CASM3C_HLADR: BioMAP Diversity Plus: CASM3C Assay for Human Leukocyte Antigen - DR isotype (HLADR) Biomarker Activity (AID 2283043); settings: primary human coronary artery smooth muscle cells; actives raise or lower the signal;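 also: cell-surface HLA-DR protein level quantified by ELISA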
[14] = read-out: Macrophage colony-stimulating factor (MCSF), CSF1 (gene 1435); experiment: BSK_CASM3C_MCSF: BioMAP Diversity Plus: CASM3C Assay for Macrophage colony-stimulating factor (MCSF) Biomarker Activity (AID 2283044); settings: primary human coronary artery smooth muscle cells; actives raise or lower the signal;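 also: M-CSF protein amount quantified by ELISA after 24 h exposure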
[15] = read-out: Low-density lipoprotein receptor (LDLR), LDLR (gene 3949); experiment: BSK_CASM3C_LDLR: BioMAP Diversity Plus: CASM3C Assay for Low-density lipoprotein receptor (LDLR) Biomarker Activity (AID 2283045); settings: primary human coronary artery smooth muscle cells; actives raise or lower the signal;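 also: LDLR protein level on the cell surface quantified by ELISA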
[16] = read-out: Monocyte Chemoattractant Protein-1 (MCP1), CCL2 (gene 6347); experiment: BSK_CASM3C_MCP1: BioMAP Diversity Plus: CASM3C Assay for Monocyte Chemoattractant Protein-1 (MCP1) Biomarker Activity (AID 2283046); settings: primary human coronary artery smooth muscle cells; actives raise or lower the signal;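 also: MCP-1 level quantified by ELISA 24 h after dosing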
[17] = BSK_CASM3C_Proliferation: Cell Proliferation Assessment in the BioMAP Diversity Plus: CASM3C Assay (AID 2283047); settings: primary human coronary artery smooth muscle cells;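 also: sulforhodamine B total protein stain as relative cell number at 560 nm; sub-confluent cells exposed 48 h before staining; fitted both ways against DMSO so gain or loss of cell number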
[18] = read-out: Monokine induced gamma interferon (MIG), CXCL9 (gene 4283); experiment: BSK_CASM3C_MIG: BioMAP Diversity Plus: CASM3C Assay for Monokine induced gamma interferon (MIG) Biomarker Activity (AID 2283048); settings: primary human coronary artery smooth muscle cells; actives raise or lower the signal
[19] = read-out: serum amyloid A (SAA), SAA1 (gene 6288); experiment: BSK_CASM3C_SAA: BioMAP Diversity Plus: CASM3C Assay for serum amyloid A (SAA) Biomarker Activity (AID 2283049); settings: primary human coronary artery smooth muscle cells; actives raise or lower the signal;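 also: SAA protein level quantified by ELISA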
[20] = read-out: Transforming growth factor beta 1 (TGFb1), TGFB1 (gene 7040); experiment: BSK_BE3C_TGFb1: BioMAP Diversity Plus: BE3C Assay for Transforming growth factor beta 1 (TGFb1) Biomarker Activity (AID 2283036;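 also: TGF-b1 protein level measured by ELISA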); settings: primary human bronchial epithelial cells; actives raise or lower the signal
How it was run: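 ELISA readout of TGF-b1 from human lung bronchial epithelial primary cells, taken 24 h post-treatment. Gain or loss of signal fitted relative to DMSO baseline, with parallel SRB staining for overt cytotoxicity.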

Measured: AC50

FC(F)(F)C(F)(F)C(F)(F)C(F)(F)C(F)(F)C(F)(F)C(F)(F)CCI
inactive: [1] | [2] | [3] | [4] | [5] | [6] | [7] | [8] | [9] | [10] | [11] | [12] | [13] | [14] | [15] | [16] | [17] | [18] | [19]

CCN(CCO)S(=O)(=O)C(F)(F)C(F)(F)C(F)(F)C(F)(F)C(F)(F)C(F)(F)C(F)(F)C(F)(F)F
active: [3] 43.7 µM and 27.7 µM | [4] 50.6 µM | [5] 35 µM and 14.4 µM | [6] 50.6 µM and 43.2 µM | [7] 30 µM and 15.4 µM | [8] 47.8 µM | [9] 46.4 µM and 36.9 µM | [13] 15.6 µM | [14] 35.3 µM | [15] 7.08 µM and 8.16 µM | [17] 15.5 µM and 16.5 µM | [18] 8.09 µM and 7.66 µM | [19] 7.99 µM
inactive: [1] | [2] | [4] | [8] | [10] | [11] | [12] | [13] | [14] | [16] | [19]

O=C(O)CCC(F)(F)C(F)(F)C(F)(F)C(F)(F)C(F)(F)C(F)(F)C(F)(F)F
active: [3] 2.48 µM and 3.33 µM | [5] 2.32 µM
inactive: [1] | [2] | [4] | [5] | [6] | [7] | [8] | [9] | [10] | [11] | [12] | [13] | [14] | [15] | [16] | [17] | [18] | [19]

O=C(O)C(F)(F)C(F)(F)C(F)(F)C(=O)O
inactive: [1] | [2] | [3] | [4] | [5] | [6] | [7] | [8] | [9] | [10] | [11] | [12] | [13] | [14] | [15] | [16] | [17] | [18] | [19]

CCN(CC)c1ccc(C=O)cc1
inactive: [1] | [2] | [3] | [4] | [5] | [6] | [20] | [7] | [8] | [9] | [10] | [11] | [12] | [13] | [14] | [15] | [16] | [17] | [18] | [19]

COC(F)(C(F)F)C(F)(F)F (configuration not stated)
inactive: [1] | [2] | [3] | [4] | [5] | [6] | [7] | [8] | [9] | [10] | [11] | [12] | [13] | [14] | [15] | [16] | [17] | [18] | [19]

O=S(=O)(Cl)C(F)(F)C(F)(F)C(F)(F)C(F)(F)C(F)(F)C(F)(F)C(F)(F)C(F)(F)F
inactive: [1] | [2] | [4] | [8] | [10] | [12] | [13] | [14] | [15] | [16] | [17] | [18] | [19]
active: [1] 12.1 µM | [3] 44.8 µM and 46.8 µM | [5] 40.2 µM and 37 µM | [6] 55.8 µM and 53.6 µM | [7] 45.8 µM and 47.4 µM | [8] 55.2 µM | [9] 51.7 µM and 51.6 µM | [11] 48.7 µM and 48.8 µM

O=S(=O)(O)CCC(F)(F)C(F)(F)C(F)(F)C(F)(F)C(F)(F)C(F)(F)C(F)(F)C(F)(F)F
inactive: [1] | [2] | [4] | [6] | [7] | [8] | [9] | [10] | [11] | [12] | [13] | [14] | [15] | [16] | [17] | [18] | [19]
active: [3] 20.4 µM and 25.3 µM | [5] 16.8 µM and 24.1 µM | [7] 8.09 µM

O=C(O)C(F)(F)C(F)(F)C(F)(F)C(F)(F)C(F)(F)C(F)(F)C(F)F
inactive: [1] | [2] | [3] | [4] | [5] | [6] | [7] | [8] | [9] | [10] | [11] | [12] | [13] | [14] | [15] | [16] | [17] | [18] | [19]

C=CC(=O)OCCC(F)(F)C(F)(F)C(F)(F)C(F)(F)F
active: [4] 21.1 µM | [17] 15 µM | [18] 41.1 µM and 30 µM
inactive: [1] | [2] | [3] | [4] | [5] | [6] | [7] | [8] | [9] | [10] | [11] | [12] | [13] | [14] | [15] | [16] | [17] | [19]
